# Bioassay records deposited in PubChem by The Scripps Research Institute Molecular Screening Center.
# Only some compounds are listed: those with a hit (about 4.2% of all), similar ones and a draw of the others.
# hcDAF-12 act: H. contortus DAF-12 activation, primary screen; hit rate 1.4% among 370,000; activation, % at 6.8 µM; HEK293 hcDAF-12 lit1-tk-luc reporter, luminescence; 0% DMSO, 100% Δ7-dafachronic acid; AID 652067;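 active = activation above the mean of all tested compounds plus 3 SD, cut at about 5.5% in these data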
# DAX1 inh: inhibitors of DAX1 repression of SF-1 activated StAR promoter; HEK293T StAR-luciferase reporter, SF-1/DAX-1 repression relief; inhibition, % at 6.8 µM; hit rate 1.1% among 370,000;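 active = inhibition above the mean over all tested compounds plus 3 SD, cut at about 3.6% in these data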;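 note: higher inhibition means more luminescence from relief of DAX-1 repression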
# SMARCA2 act: SMARCA2 function activation, primary screen. MG213 cells, MMTV-luciferase reporter, dexamethasone, overnight. activation, % at 9.1 µM. hit rate 1% among 370,000; in the data active = activation above about 7.8%
# ssDAF12 agonist: activates DAF-12 receptor from parasite S. stercoralis; activation, % at 6.8 µM; HEK293 ssDAF-12/GRIP1 lit1-tk-luc reporter, luminescence; % of 3 µM dafachronic acid response; AID 652126; hit rate 1% among 370,000;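 active = activation above the mean over all tested compounds plus 3 SD, cut at about 0.9% in these data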
# hgDAF12 agonist: hgDAF-12 agonism, primary luciferase screen; hit rate 1.8% among 370,000; activation, % at 6.8 µM; HEK293 GAL4-hgDAF12 UAS-luciferase reporter, agonist luminescence; normalized to butyrate control;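 active = activation above a cutoff set at the mean of all screened compounds plus 3 SD, cut at about 10% in these data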
# SMARCA2 act conf: confirmation of SMARCA2 (BRM) function activators; shares compounds with SMARCA2 act; MG213 cells, MMTV-luciferase with dexamethasone, luminescence, overnight; MG213 cells expressing E1A, Rb sequestered; DMSO wells 0%, reference activator 100%; activation, % at 9.1 µM; hit rate 30% among 3,500; AID 652260;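 active = activation above its plate's cutoff, the mean activation of tested wells plus 3 SD, cut at about 7.9% in these data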
# GAL4-VP16 Luc: activates GAL4-VP16 luciferase, flagging SMARCA2 activator hits; shares compounds with SMARCA2 act; activation, % at 9.1 µM; HEK293 GAL4-VP16 pG5luc reporter, luciferase luminescence; scaled: DMSO wells 0%, SAHA wells 100%; AID 686939; hit rate 41% among 3,500;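 active = activation above the solvent-only control well mean plus 3 SD, averaged across control plates, cut at about 5.2% in these data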
# LXR ag: activates human LXR-beta, counter-screen for hcDAF-12 agonists. AID 743027. shares compounds with hcDAF-12 act. activation, % at 6.8 µM. 3,400 tested, under 10 active. HEK293 Gal4-LXR tk-luc reporter, luminescence, 24 h; normalized: DMSO 0%, positive control 100%;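 active = mean percent activation of the reporter above a cutoff set as the average over tested compounds plus their standard deviation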
# Target sequence (P55055 whole entry, looked up, the tested form may be a part): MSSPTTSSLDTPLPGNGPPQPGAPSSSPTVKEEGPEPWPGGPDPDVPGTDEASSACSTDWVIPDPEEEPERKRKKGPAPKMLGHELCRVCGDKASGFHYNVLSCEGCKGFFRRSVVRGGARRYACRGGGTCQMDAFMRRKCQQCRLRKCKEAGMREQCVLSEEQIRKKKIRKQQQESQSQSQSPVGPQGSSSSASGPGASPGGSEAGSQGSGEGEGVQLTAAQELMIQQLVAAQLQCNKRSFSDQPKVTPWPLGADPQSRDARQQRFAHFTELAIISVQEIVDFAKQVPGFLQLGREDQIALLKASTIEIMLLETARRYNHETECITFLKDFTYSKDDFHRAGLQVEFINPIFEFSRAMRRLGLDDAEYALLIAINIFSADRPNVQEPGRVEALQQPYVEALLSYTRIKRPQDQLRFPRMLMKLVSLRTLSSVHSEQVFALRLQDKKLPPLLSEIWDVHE
# hcDAF12 ag: confirmation of H. contortus DAF-12 agonists; shares compounds with hcDAF-12 act; HEK293 hcDAF-12 lit1-tk-luc reporter, luminescence; % of Δ7-dafachronic acid response; activation, % at 6.8 µM; hit rate 61% among 3,400; AID 743032;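 active = mean activation across triplicate tests above the threshold derived from the earlier primary screen, cut at about 5.5% in these data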
# hgDAF12 ag: hgDAF-12 agonism, confirmation assay; shares compounds with hgDAF12 agonist; HEK293 GAL4-hgDAF12 luciferase reporter, agonist mode; percent of butyrate response; AID 743050; hit rate 80% among 3,300; activation, % at 6.8 µM;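 active = mean activation over triplicate wells above the hit cutoff derived from the earlier primary screen, cut at about 11% in these data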
# LXRb DAF12 ctr: LXR-beta agonism as DAF-12 counter-screen; shares compounds with hgDAF12 agonist; HEK293 Gal4-LXR luciferase reporter, 24 h; activation, % at 6.8 µM; 3,300 tested, under 10 active;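 active = mean activation of the triplicate above a set limit carried over from the primary screen, none filed active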
# Numbers stand for hits; - = inactive; . = not tested or not shown.
SMILES,hcDAF-12 act,DAX1 inh,SMARCA2 act,ssDAF12 agonist,hgDAF12 agonist,SMARCA2 act conf,GAL4-VP16 Luc,others
CCCCCCC(=O)N/N=C/c1c(O)n(CCc2ccccc2)c(=O)[nH]c1=O,-,-,8.7,-,-,-,-,
O=C(CNC(=O)OCc1ccccc1)NC(Cc1ccccc1)P(=O)(Oc1ccccc1)Oc1ccccc1 (stereo unspecified),-,-,-,-,-,.,.,
CCC12CCN(CC3(O)CC3)C(Cc3ccc(O)cc31)C2(C)C (stereo unspecified),-,-,-,-,-,.,.,
COc1ccc(CN2Cc3cc(-c4ccc(OC)cc4)ccc3-n3nncc3C2)cc1,-,-,8.0,-,14,-,-,hgDAF12 ag=-;LXRb DAF12 ctr=-
COc1ccc(-c2nc3ccccc3c(=O)o2)cc1,5.9,-,9.8,-,-,8.7,7.4,
COc1cc2c(cc1OC)-c1c(OC)c(OC)cc3c1C(C2)N(C)CC3 (stereo unspecified),-,-,-,-,-,.,.,
Cc1ccccc1C(=O)N1Cc2cnnn2-c2ccccc2C1C#N (stereo unspecified),-,-,-,-,-,.,.,
COc1ccc2nc(-c3ccc(CN4CCC(n5c(=O)[nH]c6ccccc65)CC4)cc3)c(-c3ccccc3)nc2c1,-,-,-,-,-,.,.,
O=C(c1cc(S(=O)(=O)N2CCCCC2)ccc1F)N1CCC2(CC1)OCCO2,-,-,8.1,-,-,-,-,
COC(=O)C(O)(c1ccc(NC(=S)NC(=O)c2ccc(Cl)cc2Cl)cc1)C(F)(F)F (stereo unspecified),-,-,-,-,-,.,.,
COc1cc(C)c(CN2CC=C(c3ccc(F)cc3)CC2)cc1C,-,-,-,-,-,.,.,
COC1=C(C)C(=O)C2=C(C1=O)C(CO)N1C(C#N)C3CC4C(C1C2N1CCOC41)N3C (stereo unspecified),-,-,-,-,-,.,.,
COc1ccc2nc(-c3ccc(CN4CCC(n5nnc6ccccc65)CC4)cc3)c(-c3ccccc3)nc2c1,-,-,-,-,-,.,.,
CCC1(c2ccc(C)cc2)C(=O)NC(=S)NC1=O,-,-,-,-,-,.,.,
Cc1ccccc1CN1Cc2cnnn2-c2ccccc2C1C#N (stereo unspecified),-,-,9.2,-,-,-,-,
CC12CCC3C(CC=C4CC(O)CCC43C)C1CC(=CN1CCOCC1)C2=O (stereo unspecified),-,-,-,-,-,.,.,
CCOC(=O)[C@]12Cc3cc(C)ccc3[C@H]1N(C1CCCCC1)C(=O)c1cc(OC)ccc12,-,-,-,-,-,.,.,
COc1cc(O)c2c(c1)/C=C/C[C@H](O)[C@H](O)[C@@H](O)/C=C/C[C@H](C)OC2=O,-,-,-,-,-,.,.,
Cn1c(O)c(/C=C2\C=Nc3ccccc32)c(=O)n(C)c1=O,7.7,-,-,-,-,.,.,LXR ag=-;hcDAF12 ag=-
Clc1ccc(N2CCN(Cc3ccccc3Cl)CC2)cc1,-,-,8.2,-,-,-,-,
Brc1csc(N2CCNCC2)n1,-,.,.,-,-,.,.,
Cc1cccc(C)c1-n1nnnc1C(c1cccs1)N1CCC2(CC1)C(=O)NCN2c1ccccc1 (stereo unspecified),-,-,-,-,-,.,.,
NC(Cc1ccccc1)c1csc(Nc2ccccn2)n1 (stereo unspecified),-,-,13,-,11,8.2,-,
CN(C)P(=O)(C(Cl)=C(N1CCCCC1)N1CCCCC1)N(C)C,-,-,19,-,-,39,-,
COc1cc2nc(CN3CC=C(c4ccccc4)CC3)[nH]c(=O)c2cc1OC,-,-,14,-,-,-,-,
SMILES,hcDAF-12 act,DAX1 inh,SMARCA2 act,ssDAF12 agonist,hgDAF12 agonist,SMARCA2 act conf,GAL4-VP16 Luc,others
COc1cc(/C=C2/C(=O)NC(=O)N(c3ccccc3)C2=O)ccc1O,7.0,-,-,-,-,.,.,LXR ag=-;hcDAF12 ag=-
Fc1cccc(F)c1-c1nc(-c2ccc(Cl)cc2)no1,-,-,8.2,1.8,-,13,-,
c1ccc(NC2=NCCS2)cc1,-,-,-,-,-,.,.,
COP(=O)(C(=O)Nc1ccccc1)C(CC(C)C)NC(=O)OCc1ccccc1 (stereo unspecified),-,-,-,-,-,.,.,
NC(Cc1ccc(Cl)cc1)c1csc(Nc2ccccn2)n1 (stereo unspecified),-,-,-,-,-,.,.,
O=c1[nH]c(=S)[nH]c(O)c1N=Nc1ccc(S(=O)(=O)N2CCc3ccccc32)cc1,-,-,14,-,-,11,-,
COC(=O)C(O)(c1ccc(NC(=O)NC2CCCCC2)cc1)C(F)(F)F (stereo unspecified),-,-,10,-,11,-,5.2,
OC12ONC(c3ccccn3)C1N1CCC2CC1 (stereo unspecified),-,-,10.0,-,-,-,-,
CN/C=C(/Cl)P(=O)(OC(C)C)OC(C)C,-,-,8.0,-,-,-,-,
Cc1c(N=Nc2c(O)[nH]c(=S)[nH]c2=O)c(=O)n(-c2ccccc2)n1C,-,-,-,-,-,.,.,
COc1cc2c(cc1OC)-c1c3c(cc4c1[C@@H](C2)N(C)CC4)OCO3,-,-,11,-,-,15,-,
CN(C)C(=O)Oc1cccc(-c2cn3cc(Cl)ccc3n2)c1,-,-,26,-,-,18,6.3,
Cc1ccccc1NC(=S)NC(NC(=O)CF)C(Cl)(Cl)Cl (stereo unspecified),-,-,9.2,-,-,-,-,
CCOC(=O)c1c(C)[nH]c(C(=O)C(C)N2CCCC2)c1C (stereo unspecified),-,-,8.4,-,-,-,-,
OC1CN2CCCC(O)C2C1O (stereo unspecified),-,-,-,-,-,.,.,
